Results filed as inconclusive are left out. Active and inactive are the calls of the source. The calls were made as follows: active = hit-call score of the fitted dose curve at least 0.9, where 1 is the maximum; inconclusive = response in the unintended direction; inactive = score below 0.9.
Experiments:
[1] = TOX21_p53_BLA_p2_viability: Viability Assessment in the Tox21 HCT-116 p53 Agonism Beta-lactamase Assay, Phase 2 (AID 2283591);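 also: compound exposure lasted 16 h at 37 °C; actives lower the ATP signal meaning cytotoxicity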
In short: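 Cytotoxicity readout: CellTiter-Glo ATP luminescence, 30 min at room temperature, after the beta-lactamase read. Cells were HCT116 exposed 16 h at 37C to compounds pin-transferred at 217-fold dilution from DMSO stocks.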

[2] = TOX21_p53_BLA_p3_viability: Viability Assessment in the Tox21 HCT-116 p53 Agonism Beta-lactamase Assay, Phase 3 (AID 2283593);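 also: cells exposed to compound for 16 h before reading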
In short: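 Cellular ATP was quantified by CellTiter-Glo luminescence, read after 30 min at room temperature. Beforehand, HCT116 cells (4000/well) received compound 5 h post-seeding, 217-fold diluted from DMSO, then incubated 16 h at 37C.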

[3] = biological target: Cellular tumor antigen p53 (Homo sapiens) (UniProt P04637); assay: TOX21_p53_BLA_p5_ratio: Tox21 HCT-116 p53 Agonism Beta-lactamase Assay, Ratio, Phase 5 (AID 2283599)
Cellular tumor antigen p53 (Homo sapiens), sequence (P04637 whole entry, looked up): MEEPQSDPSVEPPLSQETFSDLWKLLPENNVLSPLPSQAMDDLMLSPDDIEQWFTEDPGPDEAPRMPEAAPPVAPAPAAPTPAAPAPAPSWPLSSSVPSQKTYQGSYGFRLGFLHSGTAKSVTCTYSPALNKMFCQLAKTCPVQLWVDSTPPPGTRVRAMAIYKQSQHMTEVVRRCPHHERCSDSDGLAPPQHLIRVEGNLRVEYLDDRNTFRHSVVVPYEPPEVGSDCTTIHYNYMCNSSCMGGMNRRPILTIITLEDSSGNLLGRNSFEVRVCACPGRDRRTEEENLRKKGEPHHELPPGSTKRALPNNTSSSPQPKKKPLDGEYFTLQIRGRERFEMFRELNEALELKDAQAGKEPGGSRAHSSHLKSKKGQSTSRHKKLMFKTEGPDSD
In short: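 Beta-lactamase reporter ratio (blue 460 nm over green 530 nm, 405 nm excitation) after 2 h CCF4-AM loading, in HCT-116 cells exposed 16 h at 37 C to compounds pinned at 217-fold dilution. Increases relative to DMSO baseline scored.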

[4] = TOX21_p53_BLA_p5_viability: Viability Assessment in the Tox21 HCT-116 p53 Agonism Beta-lactamase Assay, Phase 5 (AID 2283600)
In short: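 Here cell health was gauged by ATP levels in wells holding 4000 cells, each treated 16 h with DMSO-delivered compounds at 217-fold dilution; reduced luminescence marked toxicity.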

[5] = TOX21_PR_BLA_Followup_Antagonist_viability: Viability Assessment in the Tox21 HEK293 Progesterone Receptor (PR) Antagonism Beta-lactamase Follow-Up Assay (AID 2283936);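 also: cells exposed to compound with R5020 agonist for 16 h; hits lower the luminescence signal meaning cytotoxicity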
In short: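 PR-UAS-bla HEK293T cells in medium with 2% charcoal-stripped FBS were treated with compounds plus R5020 for 16 hr at 37C. After the beta-lactamase read, CellTiter-Glo was added to the same wells and luminescence read after 30 min at room temperature.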

PGR (gene 5241) = PGR (gene 5241) (UniProt P06401); assay: TOX21_PR_LUC_Followup_Antagonist: Tox21 HEK293 Progesterone Receptor (PR) Antagonism Luciferase Follow-Up Assay (AID 2283938);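 also: curve fitted upward as signal gain over DMSO baseline despite antagonist label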
PGR (gene 5241), sequence (P06401 whole entry, looked up): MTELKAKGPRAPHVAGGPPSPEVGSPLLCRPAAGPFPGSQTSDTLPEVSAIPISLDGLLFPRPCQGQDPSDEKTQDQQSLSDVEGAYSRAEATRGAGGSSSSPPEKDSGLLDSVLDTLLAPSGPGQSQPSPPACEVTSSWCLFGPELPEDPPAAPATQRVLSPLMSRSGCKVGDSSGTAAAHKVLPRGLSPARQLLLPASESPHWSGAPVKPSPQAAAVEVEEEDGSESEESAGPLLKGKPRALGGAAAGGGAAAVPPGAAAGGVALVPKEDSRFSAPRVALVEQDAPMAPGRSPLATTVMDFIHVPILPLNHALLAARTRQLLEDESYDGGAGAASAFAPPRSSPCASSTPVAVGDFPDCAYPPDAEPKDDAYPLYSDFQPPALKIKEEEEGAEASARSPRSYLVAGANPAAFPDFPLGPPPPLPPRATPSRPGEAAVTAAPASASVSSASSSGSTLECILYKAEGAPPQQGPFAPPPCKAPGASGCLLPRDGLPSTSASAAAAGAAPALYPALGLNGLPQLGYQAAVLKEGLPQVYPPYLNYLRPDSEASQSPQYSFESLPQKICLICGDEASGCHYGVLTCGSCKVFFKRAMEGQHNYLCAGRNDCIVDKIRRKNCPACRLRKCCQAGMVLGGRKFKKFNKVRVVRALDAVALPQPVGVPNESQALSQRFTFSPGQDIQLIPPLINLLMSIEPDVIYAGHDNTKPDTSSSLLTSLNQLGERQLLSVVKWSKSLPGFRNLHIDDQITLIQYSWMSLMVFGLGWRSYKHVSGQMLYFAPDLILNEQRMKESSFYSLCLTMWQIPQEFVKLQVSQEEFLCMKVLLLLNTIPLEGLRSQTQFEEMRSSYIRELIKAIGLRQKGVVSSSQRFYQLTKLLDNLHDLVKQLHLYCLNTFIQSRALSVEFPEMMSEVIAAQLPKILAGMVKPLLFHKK
In short: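 Luciferase reporter in HEK293-PR-A-luc cells: 16 h compound treatment at 37C, ONE-Glo luminescence detection, DMSO as negative control and baseline.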

[6] = TOX21_PR_LUC_Followup_Antagonist_viability: Viability Assessment in the Tox21 HEK293 Progesterone Receptor (PR) Antagonism Luciferase Follow-Up Assay (AID 2283940)
In short: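 HEK293-PR-A-luc, 3,000 cells/well; 5 h at 37C/0% CO2; compound pin transfer; 16 h incubation; CellTiter-Glo ATP luminescence, signal loss = cytotoxicity.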

[7] = TOX21_PR_LUC_Followup_Agonist_viability: Viability Assessment in the Tox21 HEK293 Progesterone Receptor (PR) Agonism Luciferase Follow-Up Assay (AID 2283941);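 also: loss of signal means cytotoxicity so actives lower viability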
In short: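 Multiplexed viability endpoint of the PR agonist luciferase follow-up: HEK293-PR-A-luc cells treated 16 h at 37C, with viability scored as decrease in CellTiter-Glo ATP signal.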

[8] = TOX21_p53_BLA_p4_viability: Viability Assessment in the Tox21 HCT-116 p53 Agonism Beta-lactamase Assay, Phase 4 (AID 2283597);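 also: hits lower the luminescence signal meaning cytotoxicity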
In short: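 In this multiplexed secondary endpoint, HCT116 cells (4000 per well, compound at 5 h, 16 h treatment) received CellTiter-Glo after the beta-lactamase read. Luminescence after 30 min RT reflects ATP, and falling signal marks cytotoxicity.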

[9] = biological target: Cellular tumor antigen p53 (Homo sapiens) (UniProt P04637); assay: TOX21_p53_BLA_p4_ratio: Tox21 HCT-116 p53 Agonism Beta-lactamase Assay, Ratio, Phase 4 (AID 2283601)
In short: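 Signal is the blue/green (460nm/530nm) ratio of cleaved versus uncleaved CCF4-AM substrate, read after 2 h substrate loading. Cells were HCT116 carrying the p53-responsive beta-lactamase reporter, dosed 16 h at 37C, 5% CO2; CellTiter-Glo measured in parallel.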

[10] = biological target: Cellular tumor antigen p53 (Homo sapiens) (UniProt P04637); assay: TOX21_p53_BLA_p3_ratio: Tox21 HCT-116 p53 Agonism Beta-lactamase Assay, Ratio, Phase 3 (AID 2283596)
In short: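 Cells were seeded at 4000/well, rested 5 h at 37C, then dosed with DMSO compound solutions (217-fold dilution) for 16 h. CCF4-AM substrate was loaded for 2 h at room temperature, and the 460/530 nm emission ratio was fitted for gain of signal versus DMSO.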

[11] = TOX21_PR_BLA_Followup_Agonist_viability: Viability Assessment in the Tox21 HEK293 Progesterone Receptor (PR) Agonism Beta-lactamase Follow-Up Assay (AID 2283935);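 also: signal loss means lower viability so actives are cytotoxic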
In short: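 Cells were plated in medium with 2% charcoal-stripped FBS and rested 6 hr. Compounds in DMSO were then added for 16 hr at 37C, followed by the FRET substrate step and CellTiter-Glo luminescence after 30 min.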

Measured: AC50

C[C@@H]1C[C@H]2[C@@H]3C[C@H](F)C4=CC(=O)C(Cl)=C[C@]4(C)[C@@]3(F)[C@@H](O)C[C@]2(C)[C@@]1(O)C(=O)CO
inactive: [1] | [2] | [3] | [4] | [5] | PGR (gene 5241) | [6] | [7]

Cc1ccc(/C(=C\CN2CCCC2)c2cccc(/C=C/C(=O)O)n2)cc1
inactive: [1] | [2] | [8] | [9]

O=C(O)CCC(=O)Nc1ccc(S(=O)(=O)Nc2nccs2)cc1
inactive: [1] | [2] | [3] | [4] | [9]

CCCCCCCCCCCC(=O)N(CC)CC
inactive: [1] | [2] | [3] | [4]

CC1(C)[C@H]2CC[C@](C)(C2)[C@H]1O
inactive: [1] | [2] | [8] | [9]

CC1CCc2nccnc21 (stereo unspecified)
inactive: [1] | [2] | [4]

COc1cc(N)c(Cl)cc1C(=O)NC1CCN(Cc2ccccc2)CC1
inactive: [1] | [2] | [4]

O=C(O)c1cccc(/C=C2/C[C@@H]3[C@@H](/C=C/[C@@H](O)C4CCCCC4)[C@H](O)C[C@@H]3O2)c1
inactive: [1] | [2] | [3] | [4] | [9]

O=C1OCCO1
inactive: [1] | [2] | [3] | [4]

C[C@@]12CCC[C@H]1[C@@H]1CC[C@H]3C[C@@H](O)CC[C@]3(C)[C@H]1CC2
inactive: [1] | [10]

C=C(C)C(=O)OCCCCCCCCCCOC(=O)C(=C)C
inactive: [1] | [2] | [3]

CCOCCOCCOC(C)=O
inactive: [1] | [2] | [3] | [4] | [9]

COC(=O)C(c1ccccc1Cl)N1CCc2sccc2C1 (stereo unspecified)
inactive: [1] | [2] | [3] | [4] | [11] | [5] | [7]
active: PGR (gene 5241) 23 µM

CC(CO)(CO)CO
inactive: [1] | [2] | [3] | [4] | [9]

C[N+]1(CCCCC[N+]2(C)CCCC2)CCCC1
inactive: [1] | [2] | [3] | [9]

CCC(C)SSC(C)CC (stereo unspecified)
inactive: [1] | [10] | [8] | [3] | [4] | [9]

CC(C)Cc1nccs1
inactive: [1] | [10] | [8] | [3]

Cc1cc(C(=O)O)ccc1[N+](=O)[O-]
inactive: [1] | [10] | [8] | [3]

O=C(O)CNCC(=O)O
inactive: [1] | [10] | [8] | [3] | [4]

Nc1ncnc2c1ncn2[C@H]1CC[C@@H](CO)O1
inactive: [1] | [10] | [8] | [3] | [4] | [9]

CN1CCCN=C1/C=C/c1cccs1
inactive: [1] | [10] | [8]

CCOC(=O)[C@H](CCc1ccccc1)N[C@@H](C)C(=O)N1C(=O)N(C)C[C@H]1C(=O)O
inactive: [1] | [10] | [8] | [3] | [4]

ClCC=CCCl
inactive: [1] | [10] | [8] | [3] | [9]

CN1[C@@H]2CC[C@H]1CC(NC(=O)n1c(=O)[nH]c3ccccc31)C2 (stereo partly specified)
inactive: [1] | [10] | [8] | [3] | [9]

CCCC(=O)OC(=O)CCC
inactive: [1] | [10] | [8] | [3] | [4] | [9]

CC(=C(CCOC(=O)C(C)C)SSC(CCOC(=O)C(C)C)=C(C)N(C=O)Cc1cnc(C)nc1N)N(C=O)Cc1cnc(C)nc1N
inactive: [1] | [10] | [8] | [3] | [4] | [9]

O=C1c2ccccc2-c2ccccc21
inactive: [1] | [10] | [8] | [3]

CC1=CC(=O)CC(C)(C)C1=O
inactive: [1] | [10] | [8] | [3] | [4] | [9]

O.O=C([O-])CC([S-])C(=O)[O-].[Au+].[Na+].[Na+] (stereo unspecified)
inactive: [1] | [10] | [8] | [3]
